Data as given in PubChem BioAssay (EPA / NIEHS).
The source made the active and inactive calls. Rule for the calls: active = hit-call score of the fitted dose curve at least 0.9, where 1 is the maximum; inactive = score below 0.9.

Test: ATG_M_32_CIS: Attagene CIS-FACTORIAL HepG2 Assay for M32 Transcription Factor (Internal Marker) (AID 2282949);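 note: background control marker of the multiplexed CIS panel rather than a real target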
Details: HepG2 Attagene cis-factorial M32 reporter, mRNA; actives raise or lower the signal
Outline: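 HepG2 transfectants (cis-regulated reporter transcription units) dosed 24 h. Reporter mRNA by RT-PCR plus CE, analysed as gain or loss relative to DMSO.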

| SMILES | outcome | AC50 |
| --- | --- | --- |
| CC(C)C[C@H]1C(=O)N2CCC[C@H]2[C@]2(O)O[C@](NC(=O)[C@@H]3C=C4c5cccc6[nH]c(Br)c(c56)C[C@H]4N(C)C3)(C(C)C)C(=O)N12 | inactive | – |
| CCOc1ccccc1OCC | inactive | – |
| NC(=O)Nc1ccc(Cl)cc1 | inactive | – |
| O=C(O)c1ccc(C(=O)O)cc1 | inactive | – |
| C=C(C)C(=O)O | inactive | – |
| Cc1ccc(C(=O)O)o1 | inactive | – |
| Nc1ccc(S(N)(=O)=O)cc1 | inactive | – |
| O=C(Cl)c1cccc(C(=O)Cl)c1 | inactive | – |
| CCN(CC)c1ccc(C(=C2C=CC(=[N+](CC)CC)C=C2)c2ccc(S(=O)(=O)O)cc2S(=O)(=O)[O-])cc1 | inactive | – |
| O=c1cc(-c2ccccc2)oc2cc(O)cc(O)c12 | inactive | – |
| CCCc1ccccc1O | inactive | – |
| NC(N)=NC(=O)c1nc(Cl)c(N)nc1N | inactive | – |
| C=CC[N+](C)(C)CC=C | inactive | – |
| CCCCN | inactive | – |
| CN(C)c1ccc(O)c2c1C[C@H]1C[C@H]3[C@H](N(C)C)C(=O)C(C(N)=O)=C(O)[C@@]3(O)C(=O)C1=C2O | inactive | – |
| O=C(O)CN(CCN(CC(=O)O)CC(=O)O)CCN(CC(=O)O)CC(=O)O | inactive | – |
| CC(C)CCCCCCCOC(=O)c1ccc(C(=O)OCCCCCCCC(C)C)c(C(=O)OCCCCCCCC(C)C)c1 | inactive | – |
| CCCCCCCCCC=O | inactive | – |
| C[C@H]1C[C@@H]2[C@H]([C@@H](O)C[C@@]3(C)[C@H]2CC[C@]3(O)C(=O)CO)[C@@]2(C)C=CC(=O)C=C12 | – | 131 µM (active) |
| Cc1cccc(Nc2ccccc2C(=O)O)c1C | inactive | – |
| COc1cc(C=O)ccc1OC(=O)C(C)C | inactive | – |
